The values below come from PubChem BioAssay (NCI).

Structures are written as SMILES. The panel holds about 83,000 compounds, 20% with a hit somewhere; the sample as a whole holds those more often.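 Single-dose data. Exposure time 48 hours. Values below 10 considered active.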 Unmarked numbers belong to inactive results. Activity calls are given as the source filed them.

Test in all cases: NCI-60 one-dose screen, 48 h (100 = growth as untreated, 0 = no growth, -100 = all killed)
Settings in all cases: 10 µM unless noted

Experiment [1] has as its system HCT-15 colon.
For experiment [2], the system named is HT29 colon.
The subject of experiment [3] is SNB-75 CNS.
Experiment [4] deals with SNB-19 CNS.
Experiment [5] deals with U251 CNS.
The test system of experiment [6] is PC-3 prostate.
Experiment [7] concerns SK-MEL-5 melanoma.
The test system of experiment [8] is UACC-62 melanoma.
Experiment [9] has as its system LOX IMVI melanoma.
Experiment [10] concerns SK-MEL-28 melanoma.
In experiment [11] the test system is SK-MEL-2 melanoma.
The subject of experiment [12] is EKVX NSCLC.
The subject of experiment [13] is SN12C renal.
For experiment [14], the system named is UO-31 renal.
Experiment [15] deals with TK-10 renal.
Experiment [16] relates to ACHN renal.
Experiment [17] deals with CAKI-1 renal.
Experiment [18] relates to CCRF-CEM leukemia.
The subject of experiment [19] is MOLT-4 leukemia.

Consider `COc1cc(C(=O)c2cnc(-c3ccc4cc[nH]c4c3)[nH]2)cc(OC)c1OC`, for which the growth in experiment [1] is 6.36% (active); in experiment [2], -21.6% (active); in experiment [3], 9.22% (active); in experiment [4] it was 23.1%; in [5], 10%; in experiment [6], 18%. Moreover, the growth in [7] was -63% (active); in [8], 29.4%; in experiment [9], 8.42% (active); in [10], 55.9%; in experiment [11], 35.8%; in experiment [12] it was 28.2%. The growth was 20.5% in experiment [13]; 11.4% in experiment [14]; 33.3% in experiment [15]; 15.5% in experiment [16]; 8.22% (active) in experiment [17]; 5.89% (active) in experiment [18]. The growth in experiment [19] is 7.06% (active).
Regarding `Cc1[nH]c(C(=O)Nc2ccccc2OCc2cccc(C(=O)NCCN)c2)c(Cl)c1Cl`, the growth in [1] was 86.3%; in experiment [2], 38.2%; in experiment [3], 86.2%; in experiment [4], 58.3%; in [5], 4.71% (active); in [6], 79.7%. For the same molecule, the growth in [7] was 95.3%; in experiment [8] it was 92.6%; in [9], -48.1% (active); in experiment [10], 84.3%; in experiment [11], 107%; in experiment [12] it was 89.1%. Also, the growth in experiment [13] was 58%; in experiment [14] it was 75%; in experiment [15], 138%; in experiment [16] it was 101%; in [17], 85.6%; in experiment [18], 25.1%. The growth in [19] was 40.3%.
As to `CC(=O)OCC(=O)C1(O)C(C)CC2C3C=C(C)C4=Cc5c(cnn5-c5ccccc5)CC4(C)C3C(O)CC21C` (stereo not drawn), the growth in experiment [1] is -36.2% (active); in [2] it was -54.9% (active); in experiment [3], -8.24% (active); in [4], 10.3%; in [5] it was 14.3%; in [6], 9.92% (active). Also, the growth in experiment [7] was -14.2% (active); in [8] it was -26.6% (active); in experiment [9], 6.79% (active); in experiment [10], 35.3%; in experiment [11], 25.1%; in [12], 27%. Moreover, the growth was 33.5% in [13]; -11.6% (active) in experiment [14]; 38.7% in experiment [15]; 22.8% in experiment [16]; 21.3% in [17]; 10.6% in experiment [18]. The growth in experiment [19] is 9.2% (active).
In the case of `O=C(N=Nc1c(O)[nH]c2ccc(F)cc12)c1cc2ccccc2[nH]1`, the growth in experiment [1] is 96%; in experiment [2], 109%; in experiment [3], 99.6%; in [4], 97.7%; in [5] it was 94.7%; in experiment [6], 103%. For the same molecule, the growth was 99.7% in [7]; 96.1% in experiment [8]; 97.3% in [9]; 110% in [10]; 91% in experiment [11]; 89% in experiment [12]. Besides, the growth in experiment [13] is 91.2%; in [14], 76.2%; in [15], 106%; in [16], 100%; in [17], 80.7%; in [18], 99.5%. For the same molecule, in [19], the growth was 99.2%.
As for `CN(C)C(C(N)=O)c1ccc(Cl)cc1` (stereo not drawn), the growth in experiment [1] is 108%; in [2], 104%; in experiment [3], 93.6%; in experiment [4], 99.9%; in [5], 93.4%; in [6], 95.1%. In addition, the growth is 101% in experiment [7]; 90.8% in experiment [8]; 95.7% in experiment [9]; 101% in experiment [10]; 102% in [11]; 97.8% in [12]. For the same molecule, the growth in [13] was 103%; in experiment [14], 94.2%; in experiment [15] it was 92.2%; in [16], 95.2%; in experiment [17], 93.4%; in experiment [18], 115%. Moreover, the growth in [19] is 95.5%.
For `O=C(Nc1cccc(Cl)c1)c1cc(Cl)ccc1O`, the growth is 12% in experiment [1]; 15.5% in experiment [2]; -26.8% (active) in experiment [3]; 15.9% in [4]; 15.7% in experiment [5]; -4.48% (active) in experiment [6]. The growth in experiment [7] is -54.4% (active); in experiment [8], 0.352% (active); in experiment [9] it was -32.5% (active); in experiment [10] it was 10.1%; in experiment [11], -17.7% (active); in [12] it was 7.96% (active). Moreover, the growth in [13] is -0.418% (active); in [14], 7.54% (active); in [15], 13.4%; in experiment [16], -0.748% (active); in experiment [17] it was -7.81% (active); in experiment [18], 12.9%. In addition, in [19], the growth is 4.18% (active).
As for `FCc1nc2nc(Cl)c(Cl)nc2[nH]1`, the growth was 103% in [1]; 99.4% in experiment [2]; 91.2% in experiment [3]; 94.9% in [4]; 101% in experiment [5]; 95.2% in [6]. For the same molecule, the growth was 99.4% in experiment [7]; 94.9% in [8]; 95.3% in experiment [9]; 105% in [10]; 107% in experiment [11]; 103% in experiment [12]. Besides, the growth was 109% in [13]; 94.5% in experiment [14]; 92.7% in experiment [15]; 99.5% in experiment [16]; 91.6% in [17]; 104% in experiment [18]. The growth in [19] was 97.8%.
